From PubChem BioAssay (NCI)
The panel holds about 83,000 compounds, 20% with a hit somewhere; the sample as a whole holds those more often.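 Cell lines were cultured in 96-well plates, exposed to a single compound concentration, and assessed for percent growth 48 hours later.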 Values without a mark were called inactive. Activity calls are given as the source filed them. The calls were made as follows: active = growth percent below 10; inactive = the rest.

Tests used:
Test in all cases: NCI-60 one-dose screen, 48 h (100 = growth as untreated, 0 = no growth, -100 = all killed)
Details in all cases: 10 µM unless noted
[1] = tested on: T-47D breast
[2] = tested on: BT-549 breast
[3] = tested on: MDA-MB-435 melanoma
[4] = tested on: SW-620 colon
[5] = tested on: MCF7 breast
[6] = tested on: HCT-116 colon
[7] = tested on: HCC-2998 colon
[8] = tested on: KM12 colon

SMILES	growth [1]	growth [2]	growth [3]	growth [4]	growth [5]	growth [6]	growth [7]	growth [8]
COc1cccc(/C=C/C(=O)c2ccc(NC(=O)COc3cccc4cccnc34)cc2)c1	82.9%	86.1%	100%	94.3%	52.4%	3.49% (active)	99.3%	96.3%
N#Cc1c(-c2ccccc2)cc(-c2c[nH]c3ccccc23)nc1-c1c[nH]c2ccccc12	86.7%	94.7%	103%	102%	95%	103%	93.6%	103%
O=C(Nc1cc(F)cc2cccnc12)c1cnc(N2CCOCC2)cn1	23.9%	72.4%	90.9%	51.3%	2.58% (active)	9.63% (active)	107%	99.1%
COc1cc(CNC(=O)/C=C/c2ccccc2)ccc1OCC(=O)NO	99.6%	107%	102%	107%	89.9%	98.7%	104%	99.3%
Cc1ccc(S(=O)(=O)N/N=C/c2cn(-c3ccc(F)cc3)nc2-c2ccc(S(C)(=O)=O)cc2)cc1	98.5%	105%	100%	103%	95.7%	107%	108%	102%
CSc1ccc(/C(=N/N=C(N)N)c2ccccc2)cc1	70.9%	53.8%	-18% (active)	25.7%	11.7%	13%	9.99% (active)	17.2%
CCCCCCCCNC(=O)c1ccc(Cn2c(CCCC)nc3c(N)nc4ccccc4c32)cc1	-38.2% (active)	92.7%	-83.1% (active)	-39.6% (active)	-78% (active)	-84.2% (active)	15.5%	42.1%
COc1ccc(NC(=O)Cn2cc(CN3C(=O)c4ccc([N+](=O)[O-])cc4C3=O)nn2)cc1	95.5%	111%	110%	97.5%	91.3%	109%	102%	106%
CN1CCN(c2ccc3c(c2)nc(NNC(=O)c2ccncn2)c2cccn23)CC1	32.7%	45.2%	27.5%	22.8%	17.6%	23.6%	22.3%	17.4%
CC[C@]12C=CCN3CC[C@]4(C(=C(C(=O)OC)C1)Nc1cc5c(cc14)[C@@H]1[C@H](O5)[C@@H](O)[C@@]4(CC)CC(C(=O)OC)=C5Nc6cc(OC)ccc6[C@@]56CCN1[C@@H]46)[C@@H]32	9.28% (active)	37.8%	-12.5% (active)	3.27% (active)	6.01% (active)	-87.2% (active)	-58.7% (active)	9.56% (active)
COc1ccc2c(C3=C(c4c[nH]c5ccccc45)C(=O)N(O)C3=O)coc2c1	40.6%	118%	107%	98.6%	44.5%	93.1%	103%	97.6%
COc1ccc(-c2nc(SCCC(C)C)nc(N/N=C\c3ccc(O)cc3)c2C#N)cc1	76.7%	67.5%	49.5%	54.1%	40.3%	39.6%	86.8%	67%
O=C(Nc1cc(Cl)cc(Cl)c1)Nc1nc2ccc([N+](=O)[O-])cc2s1	-13.4% (active)	-24% (active)	-6.04% (active)	8.7% (active)	2.98% (active)	0.0425% (active)	3.91% (active)	3.63% (active)
COc1cc2cc(Oc3ccc(NC(=O)Nc4cccc(C(F)(F)F)c4)cc3)c(C)nc2cc1OCCN(C)C	91.8%	119%	96.6%	111%	69.2%	82.8%	105%	98.2%
COc1ccc(CCN2C(=O)CSC2=S)cc1OC	52.7%	110%	93.6%	57.9%	29.3%	99.6%	111%	16.6%
Cc1cc(Cl)cc(NS(=O)(=O)c2ccc(-c3cnc(C4CC4)o3)cc2)c1	36.1%	48%	-23.8% (active)	28%	24.9%	18.4%	19.8%	15.4%

SMILES	growth [1]	growth [2]	growth [3]	growth [4]	growth [5]	growth [6]	growth [7]	growth [8]
COc1ccccc1/C=C/C(=O)c1nnn(-c2ccc(C(=O)O)cc2)c1C	87.9%	96.4%	87.8%	102%	54.2%	68%	102%	93.8%
COc1cc(OC)c(S(N)(=O)=O)cc1C(=O)/C=C/c1ccccc1	13.6%	16.7%	9.57% (active)	3.85% (active)	10.9%	11.7%	22.3%	3.96% (active)
C/C(=C(/c1ccc(O)cc1)c1ccc(OCCN2CCCCCC2)cc1)c1ccccc1	20.5%	61.1%	52.4%	-52.6% (active)	10.2%	28.2%	34.8%	43.2%
CCN1C(=O)N(CC)C2SC(N/N=C/c3ccc(OC)cc3)=NC21 (stereo not drawn)	80.9%	18.9%	0.665% (active)	20.2%	15.2%	6.83% (active)	13.5%	13.9%
NC(=O)N1N=C(c2cc3ccccc3oc2=O)CC1c1cn(-c2ccccc2)nc1-c1ccc(Cl)cc1 (stereo not drawn)	25.1%	68.7%	47.4%	35.5%	25.4%	26.7%	57%	34.5%
CCN(CC)CCN1C(=O)c2c(c3c4cccnc4[nH]c3c3ccc4ccccc4c23)C1=O	66%	85.8%	87.6%	53.4%	17.4%	63.1%	77.8%	81.8%
COc1cc(NC2=C(Cl)C(=O)c3nc(C)ccc3C2=O)cc(OC)c1	-56% (active)	24.1%	-87.4% (active)	-90.2% (active)	-51.7% (active)	-97.8% (active)	14.4%	39.3%
Cn1c2ccc(Br)cc2c2c3c(c4c5cc(F)ccc5oc4c21)C(=O)N(O)C3=O	63%	89.4%	101%	54.5%	41.3%	75%	94.6%	92.6%
Cn1c2ccccc2c2c3c(c4c5ccc(Br)cc5oc4c21)C(=O)N(O)C3=O	19.5%	64.9%	88.5%	59.3%	19.2%	65.7%	91.8%	92.4%
COc1cc(-c2noc(C[C@@H](NC(=O)OCc3ccccc3)C(C)C)n2)cc(OC)c1OC	90.2%	105%	106%	98.5%	87.3%	101%	103%	105%
COc1cc2oc(-c3cccc(NC(=O)c4cc(NC(=O)[C@H](C)NC(=O)OC(C)(C)C)ccc4C)c3)cc(=O)c2c(OC)c1OC	28.2%	84.9%	90%	92.9%	67%	58%	78.6%	71.1%
COc1ccc(Cn2cc3c(c2-c2ccccc2)CCCc2cnoc2-3)cc1	56.4%	77.3%	-11.2% (active)	28.2%	22.9%	28.8%	87.9%	32%
CCC(CC)N1C(=O)/C(=c2\sc3n(c2=O)C2C(NN=3)N(CC)C(=O)N2CC)c2ccccc21 (stereo not drawn)	66.5%	78.6%	-8.32% (active)	27.2%	15%	15.1%	21.7%	14.2%
C=C(C)[C@@H]1CC[C@]2(C(=O)NCCCN(CCC#N)CCC#N)CC[C@]3(C)[C@H](CC[C@@H]4[C@@]5(C)CCC(=O)C(C)(C)[C@@H]5CC[C@]43C)[C@@H]12	91.2%	118%	101%	100%	84.9%	97.1%	104%	95.9%
Nc1c(C(=O)c2ccccc2)sc2nc(-c3cnccn3)cc(-c3cccs3)c12	98.9%	116%	98.9%	105%	90.8%	96.5%	105%	102%
